“And” between values parts separate entries of the source, which are not always exact repeats. Equal entries are not always repeated. Records with an inconclusive call do not appear. The source made the active and inactive calls. Unless noted, calls come from the whole dose curve; as a rule, active = well fitted curve in the direction sought with a large enough effect; inconclusive = small, poorly fitted or top-dose-only effect, or another doubt; inactive = no such curve, though single readings can be large; an effect the other way counts as inactive or inconclusive.
Key:
[1] = Primary qHTS to identify inhibitors of SARS-CoV-2 cell entry (AID 1645846; calls by dose curve; note: nearly all actives have a fitted effect of over 45% in size); settings: activity change, negative = inhibition: at 57.1 µM (top of the series) unless noted
Summary of the method: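 Data are normalized to wells receiving SARS-CoV-2-S pseudoparticles and those given bald particles. Entry signal was luciferase luminescence in stable hACE2 Expi293F cells, 48 hr post-infection, after 1 hr compound pretreatment.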

[2] = Primary qHTS for inhibitors of nuclear receptor binding SET domain protein 2 (NSD2) in an isogenic RCH-ACV NSD2 p.E1099K mutant (9B) (AID 1645876); note: nearly all actives have a fitted effect of over 70% in size
[3] = Primary qHTS for inhibitors of nuclear receptor binding SET domain protein 2 (NSD2) in an RCH-ACV wild type WT cells (2C) (AID 1645877); note: nearly all actives have a fitted effect of over 70% in size
[4] = NCATS anti-infectives library activity on HEK293 viability as a counter-qHTS vs the C. elegans viability qHTS (AID 1745854);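 note: HEK293 cells exposed to compounds for 24 hr before the viability read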
Summary of the method: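 HEK293 cells (1,500/well) exposed 24 hr at 37C to 1:5 titrations, up to 41.7 uM final; counter-screen to a C. elegans viability qHTS. Viability by CellTiter-Glo luminescence after 10 min at room temperature; digitonin as control.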

[5] = NCATS anti-infectives library activity on the primary C. elegans qHTS viability assay (AID 1745855; calls by dose curve); settings: C. elegans worm area imaging, day 7
Summary of the method: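 Viability read-out is GFP fluorescence of PE254-GFP-FLuc C. elegans, measured by laser cytometry (488 nm) at day 0, 3 and 7. Ten L1 worms per well were incubated 7 days at 21 °C with compounds and bacterial capsules in S medium.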

Papain (Carica papaya) = Papain (Carica papaya) (UniProt P00784); assay: Primary qHTS assay for inhibitors of the protease papain (AID 1645873);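 note: papain turnover of Z-FR-AMC read as the AMC fluorescence gain over 10 min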; for activity change, negative = inhibition: % is set by controls: 0 for no effect and ±100 for the full control effect
Chain of Papain (Carica papaya) (P00784 whole entry, looked up): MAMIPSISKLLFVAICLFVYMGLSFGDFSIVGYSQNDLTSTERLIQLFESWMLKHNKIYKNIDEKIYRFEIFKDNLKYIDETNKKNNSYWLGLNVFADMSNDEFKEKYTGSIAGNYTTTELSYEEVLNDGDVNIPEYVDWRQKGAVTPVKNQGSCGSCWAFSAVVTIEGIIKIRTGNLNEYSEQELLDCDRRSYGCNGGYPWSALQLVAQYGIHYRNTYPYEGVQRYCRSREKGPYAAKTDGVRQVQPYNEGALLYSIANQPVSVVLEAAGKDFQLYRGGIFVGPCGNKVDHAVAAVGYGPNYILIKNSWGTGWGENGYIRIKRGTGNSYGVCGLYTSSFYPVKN

[6] = VSVG counterscreen qHTS to identify inhibitors of SARS-CoV-2 cell entry (AID 1645847; calls by dose curve; note: nearly all actives have a fitted effect of over 65% in size)
Summary of the method: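 Counterscreen using VSV-G (not spike) pseudotyped MLV particles on ACE2-expressing Expi293F cells after 1 h compound preincubation; infection ran 48 h at 37 °C. Data normalized to VSV-G PP and bald-PP wells.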

[7] = biological target: N-terminal Xaa-Pro-Lys N-methyltransferase 1 (Homo sapiens) (UniProt Q9BV86); assay: Confirmatory qHTS for Inhibitors of N-terminal methyltransferase 1 (NTMT1): MTaseGlo Assay (AID 1645874); settings: NTMT1 enzyme, MTase-Glo SAH luminescence; note: nearly all actives have a fitted effect of over 65% in size
Chain of N-terminal Xaa-Pro-Lys N-methyltransferase 1 (Homo sapiens) (Q9BV86 whole entry, looked up): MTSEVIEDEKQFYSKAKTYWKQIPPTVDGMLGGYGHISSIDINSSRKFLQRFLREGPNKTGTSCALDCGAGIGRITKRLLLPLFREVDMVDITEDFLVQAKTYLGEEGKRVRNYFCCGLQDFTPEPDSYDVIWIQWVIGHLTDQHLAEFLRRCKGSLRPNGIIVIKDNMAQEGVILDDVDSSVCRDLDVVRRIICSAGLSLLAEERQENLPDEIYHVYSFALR
Summary of the method: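 NTMT1 (125 nM) preincubated 15 min with compound and 100 uM SAM, then 1 uM SPKRIA peptide added for 30 min at room temperature. SAH detected by MTase-Glo luminescence; normalized to no-enzyme and DMSO controls, fitted to 4-parameter Hill.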

[8] = biological target: Catechol O-methyltransferase (Homo sapiens) (UniProt P21964); assay: Confirmatory Screen for Target Class Profiling of Small Molecule Inhibitors of Methyltransferases (AID 1745852; calls by dose curve); settings: MTase-Glo luminescence, SAH detection, recombinant enzyme; measured here: COMT max response; stronger effect = lower value
Chain of Catechol O-methyltransferase (Homo sapiens) (P21964 whole entry, looked up): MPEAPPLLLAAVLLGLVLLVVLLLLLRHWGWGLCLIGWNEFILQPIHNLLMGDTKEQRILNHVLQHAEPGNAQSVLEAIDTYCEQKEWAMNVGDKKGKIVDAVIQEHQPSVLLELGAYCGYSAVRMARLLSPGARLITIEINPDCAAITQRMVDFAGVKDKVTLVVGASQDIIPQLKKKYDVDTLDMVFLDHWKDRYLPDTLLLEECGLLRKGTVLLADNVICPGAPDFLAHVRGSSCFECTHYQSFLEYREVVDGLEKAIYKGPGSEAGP

[9] = biological target: Guanidinoacetate N-methyltransferase (Homo sapiens) (UniProt Q14353); assay: as above; settings: MTase-Glo luminescence, SAH detection, recombinant enzyme; activity change, negative = inhibition: at 57.3 µM (top of the series)
[10] = biological target: Nicotinamide N-methyltransferase (Homo sapiens) (UniProt P40261); assay: as above; settings: MTase-Glo luminescence, SAH detection, recombinant enzyme; measured here: NNMT max response; stronger effect = lower value
Chain of Nicotinamide N-methyltransferase (Homo sapiens) (P40261 whole entry, looked up): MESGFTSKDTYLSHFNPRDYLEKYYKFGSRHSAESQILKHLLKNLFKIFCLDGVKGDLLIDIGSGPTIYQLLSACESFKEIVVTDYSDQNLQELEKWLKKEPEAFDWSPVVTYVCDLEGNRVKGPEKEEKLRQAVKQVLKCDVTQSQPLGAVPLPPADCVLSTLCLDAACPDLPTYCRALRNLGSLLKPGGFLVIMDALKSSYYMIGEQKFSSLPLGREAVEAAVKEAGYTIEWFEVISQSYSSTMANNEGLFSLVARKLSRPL

[11] = biological target: Phenylethanolamine N-methyltransferase (Homo sapiens) (UniProt P11086); assay: as above; settings: MTase-Glo luminescence, SAH detection, recombinant enzyme; measured here: PNMT max response; stronger effect = lower value
Chain of Phenylethanolamine N-methyltransferase (Homo sapiens) (P11086 whole entry, looked up): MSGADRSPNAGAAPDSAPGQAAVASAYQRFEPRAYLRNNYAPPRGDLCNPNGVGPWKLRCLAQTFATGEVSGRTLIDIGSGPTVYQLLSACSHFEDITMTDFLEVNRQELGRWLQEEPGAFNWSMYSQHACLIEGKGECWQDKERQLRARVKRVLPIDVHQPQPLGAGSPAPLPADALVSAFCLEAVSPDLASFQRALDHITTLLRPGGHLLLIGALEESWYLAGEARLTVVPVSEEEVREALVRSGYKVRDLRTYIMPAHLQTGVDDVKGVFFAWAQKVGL
Potency is the fitted concentration of half-maximal effect.

With `CC(C)[C@]12O[C@H]1[C@@H]1O[C@]13[C@]1(O[C@H]1C[C@H]1C4=C(CC[C@@]13C)C(=O)OC4)[C@@H]2O` the activity change, negative = inhibition [1] was -93.7%, the Potency [2] was 18.3 nM (active) and 23.5 nM (active) and the Potency [3] was 12.9 nM (active) and 18.6 nM (active).
For `CCc1cncnc1N1CCN(Cc2nc3ccc(C(F)(F)F)cc3[nH]2)CC1`, the Potency [1] was 28.2 µM (active).
In the case of `CCCCCC[C@H]1C(=O)O[C@H](C)[C@H](NC(=O)c2cccc(NC=O)c2O)C(=O)O[C@@H](C)[C@@H]1OC(=O)CC(C)C`, the activity change, negative = inhibition [1] is reported as -94.1%, the Potency [4] is reported as “inactive” and the Potency [5] is reported as 7.27 µM (active).
For `CCCCCCCc1ccc(CCc2cccc(O)c2C(=O)O)cc1`, the activity change, negative = inhibition [1] was -27.4%.
In the case of `CCN(CC)c1ccc(C(=C2C=CC(=[N+](CC)CC)C=C2)c2cc(S(=O)(=O)O)ccc2S(=O)(=O)[O-])cc1`, the Potency [1] is reported as “inactive”.
`COc1c(C)cnc(Cn2cnc3c(Cl)nc(N)nc32)c1C` showed an activity change, negative = inhibition [1] of -96.5%.
For `O=C(Cc1ccc(Cl)c(Cl)c1)N1CCCCC1CN1CCCC1` (centres undefined), the Potency (Papain (Carica papaya)) was “inactive”.
For `C[N+]1(C)C2CCC1CC(OC(=O)C(CO)c1ccccc1)C2` (centres undefined), the Potency (Papain (Carica papaya)) was “inactive”.
In the case of `CC(=O)Nc1ccc([C@H](C)C(=O)Nc2ncc(C(C)C)s2)cc1`, the Potency [1] is reported as 3.55 µM (active) and the Potency [6] is reported as 13.6 µM (active).
In the case of `Oc1ccc2c3c1O[C@H]1c4[nH]c5c(c4C[C@@]4(O)[C@@H](C2)N(CC2CC2)CC[C@]314)C[C@@]1(O)[C@H]2Cc3ccc(O)c4c3[C@@]1(CCN2CC1CC1)[C@H]5O4`, the Potency (Papain (Carica papaya)) is reported as “inactive”.
With `Cc1cc(Nc2cc(N3CCN(C)CC3)nc(Sc3ccc(NC(=O)C4CC4)cc3)n2)n[nH]1` the Potency [6] was 0.215 µM (active).
In the case of `CN1CC[C@@H](c2c(O)cc(O)c3c(=O)cc(-c4ccccc4Cl)oc23)[C@@H](O)C1`, the Potency [6] is reported as 1.36 µM (active).
With `C=CCn1c(=O)c2cnc(Nc3ccc(N4CCN(C)CC4)cc3)nc2n1-c1cccc(C(C)(C)O)n1` the Potency [1] was 1.41 µM (active).
In the case of `O=c1[nH]c2ccc(Cl)cc2c(N[C@@H]2CN3CCC2CC3)c1-c1nc2ccccc2[nH]1`, the activity change, negative = inhibition [1] is reported as -97.1%, the Potency [2] is reported as 64.9 nM (active) and 83.3 nM (active) and the Potency [3] is reported as 51.5 nM (active) and 83.3 nM (active).
For `CC1=C(O)C(=O)C=C2C1=CC=C1[C@@]2(C)CC[C@@]2(C)[C@@H]3C[C@](C)(C(=O)O)CC[C@]3(C)CC[C@]12C`, the Potency [1] was 14.1 µM (active), the Potency [2] was 1480 nM (active) and the Potency [3] was 1660 nM (active). For the same molecule, the Potency [4] was 7.94 µM (active) and the Potency [5] was 4.59 µM (active).
In the case of `CNC(=O)c1cc(Oc2ccc(NC(=O)Nc3ccc(Cl)c(C(F)(F)F)c3)c(F)c2)ccn1`, the Potency [6] is reported as 10.8 µM (active).
With `CS(=O)(=O)c1cccc(CNc2nc(Nc3ccc4c(c3)CCC(=O)N4)ncc2C(F)(F)F)c1` the Potency [6] was 4.29 µM (active).
In the case of `O=C(O)Cc1cnc[nH]1`, the Potency (Papain (Carica papaya)) is reported as “inactive”.
With `CC(=O)[O][Hg][c]1ccccc1` the Potency [1] was 1.58 µM (active), the Potency [7] was 1.07 µM (active) and the Potency [2] was 596 nM (active). For the same molecule, the Potency [3] was 531 nM (active).
With `NC(N)=NOCCC(N)C(=O)O` (centres undefined) the Potency (Papain (Carica papaya)) was “inactive”.
For `Cc1[nH]nc2ccc(-c3cncc(OC[C@@H](N)Cc4c[nH]c5ccccc45)c3)cc12`, the activity change, negative = inhibition [1] was -97.4%, the Potency [2] was 145 nM (active) and 235 nM (active) and the Potency [3] was 81.7 nM (active) and 132 nM (active). For the same molecule, the activity [8] was -31.1%, the Potency [9] was 30.4 µM (active) and the activity [10] was -70.5%. The activity [11] was -56.5%.
For `O=C(O)c1ccc2c(c1)nc(Nc1cccc(Cl)c1)c1ccncc12`, the Potency [6] was 2.15 µM (active).
With `CC1(N2CCC(n3c([C@@H]4CCCNC4)nc4ccccc43)CC2)CCCCCCC1` the Potency [1] was 5.01 µM (active), the Potency [2] was 8.17 µM (active) and 14.8 µM (active) and the Potency [3] was 7.28 µM (active) and 13.2 µM (active).
With `CN(c1ncccc1CNc1nc(Nc2ccc3c(c2)CC(=O)N3)ncc1C(F)(F)F)S(C)(=O)=O` the Potency [1] was 3.16 µM (active) and the Potency [6] was 2.15 µM (active).
In the case of `CC[C@@]1(O)C(=O)OCc2c1cc1n(c2=O)Cc2cc3ccccc3nc2-1`, the activity change, negative = inhibition [1] is reported as -94.8%, the Potency (Papain (Carica papaya)) is reported as 3.98 µM (active) and the Potency [2] is reported as 14.8 nM (active). For the same molecule, the Potency [3] was 13.2 nM (active).
In the case of `CCCCCCCCCCCCCCCC[N+](C)(C)C`, the Potency [1] is reported as 25.1 µM (active), the Potency [2] is reported as 422 nM (active) and the Potency [3] is reported as 596 nM (active).
For `CC(C)CC(=O)Nc1n[nH]c2c1CN(C(=O)C1CCN(C)CC1)C2(C)C`, the Potency [1] was 5.62 µM (active).
For `CCCN(CCC)C1CCc2ccc(O)cc2C1` (centres undefined), the Potency (Papain (Carica papaya)) was “inactive”.
In the case of `CC(C)[C@H](C(=O)Nc1ccc(C(=O)NO)cc1)c1ccccc1`, the activity change, negative = inhibition [1] is reported as -95.5% and the Potency [6] is reported as 30.4 µM (active).
For `C=CCN1CC[C@]23CCCCC2[C@H]1Cc1ccc(O)cc13` (some centres undefined), the Potency (Papain (Carica papaya)) was “inactive”.

Source: PubChem BioAssay (NCATS)
